In PubChem BioAssay (EPA / NIEHS):
Records with an inconclusive call do not appear. The source made the active and inactive calls. How the source made its calls: active means hit-call score of the fitted dose curve at least 0.9, where 1 is the maximum; inconclusive means response in the unintended direction; inactive means score below 0.9.

Target: Oxysterols receptor LXR-alpha (Homo sapiens) (UniProt Q13133)
Sequence (Q13133 whole entry, looked up): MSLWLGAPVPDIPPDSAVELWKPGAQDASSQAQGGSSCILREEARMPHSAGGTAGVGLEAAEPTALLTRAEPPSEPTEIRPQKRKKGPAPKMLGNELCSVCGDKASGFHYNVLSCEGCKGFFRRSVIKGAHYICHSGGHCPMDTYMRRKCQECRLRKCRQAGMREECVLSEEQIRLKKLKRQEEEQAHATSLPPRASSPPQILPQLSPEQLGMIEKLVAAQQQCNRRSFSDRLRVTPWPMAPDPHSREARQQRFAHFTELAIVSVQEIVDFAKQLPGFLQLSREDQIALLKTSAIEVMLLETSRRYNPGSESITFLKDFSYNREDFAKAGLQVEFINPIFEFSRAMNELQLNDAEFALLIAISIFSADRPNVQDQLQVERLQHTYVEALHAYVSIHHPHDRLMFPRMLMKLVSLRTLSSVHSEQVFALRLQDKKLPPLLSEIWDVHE
Assay: ATG_LXRa_TRANS: Attagene TRANS-FACTORIAL HepG2 Assay for human Liver X Receptor alpha (LXRa) (AID 2282980)
Settings: HepG2 Attagene TRANS reporter, LXRa transactivation
Summary of the method: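 Transfect HepG2 with GAL4-UAS multiplex reporter constructs (TRANS format, chimeric receptor-GAL4); treat 24 h; extract RNA, reverse-transcribe, PCR-amplify, FAM-label, HpaI-digest; resolve fragments by capillary electrophoresis. Upward response vs DMSO.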
With CCN(CC)c1ccccc1 the outcome was “inactive”.
In the case of CC(C)(C)c1ccc(O)cc1, the outcome is reported as “inactive”.
With O=C(O)C1C(C(=O)O)C2(Cl)C(Cl)=C(Cl)C1(Cl)C2(Cl)Cl (stereo unspecified) the outcome was “inactive”.
For OCC1CO1 (stereo unspecified), the outcome was “inactive”.
In the case of CC(Cl)CN(C)C (stereo unspecified), the outcome is reported as “inactive”.
With CCCCc1ccccc1 the outcome was “inactive”.

Target: Hepatocyte nuclear factor 4-alpha (Homo sapiens) (UniProt P41235)
Sequence (P41235 whole entry, looked up): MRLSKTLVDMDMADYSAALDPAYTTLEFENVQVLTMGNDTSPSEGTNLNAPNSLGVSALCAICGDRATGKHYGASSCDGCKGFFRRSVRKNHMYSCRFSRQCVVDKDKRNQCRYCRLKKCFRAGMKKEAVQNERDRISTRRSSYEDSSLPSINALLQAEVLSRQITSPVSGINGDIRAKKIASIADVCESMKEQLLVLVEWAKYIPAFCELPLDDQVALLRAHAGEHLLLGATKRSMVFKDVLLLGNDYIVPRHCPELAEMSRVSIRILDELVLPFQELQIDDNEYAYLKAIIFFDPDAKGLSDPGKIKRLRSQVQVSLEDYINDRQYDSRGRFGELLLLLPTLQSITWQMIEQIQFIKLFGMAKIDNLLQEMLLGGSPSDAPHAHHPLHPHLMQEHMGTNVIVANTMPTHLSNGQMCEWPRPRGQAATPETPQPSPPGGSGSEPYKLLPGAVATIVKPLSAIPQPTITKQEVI
Assay: ATG_HNF4a_TRANS: Attagene TRANS-FACTORIAL HepG2 Assay for human Hepatocyte Nuclear Factor 4 alpha (HNF4a) (AID 2282982)
Settings: HepG2 HNF4a transactivation reporter, mRNA readout
Summary of the method: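 Readout is fluorescent reporter-transcript fragments resolved by capillary electrophoresis after RT-PCR from HepG2 cells dosed for 24 h. Cells carried transfected GAL4-UAS reporter constructs measuring exogenous NR-GAL4 chimera activity; DMSO served as baseline.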
With c1cc2c3c(cccc3c1)CC2 the outcome was “inactive”.
With CCCCC(CC)COP(=O)(Oc1ccccc1)Oc1ccccc1 (stereo unspecified) the outcome was “inactive”.
With CCCCN(CC)C(=O)SCCC the outcome was “inactive”.
In the case of Cc1cccc(N)c1, the outcome is reported as “inactive”.
With Nc1ccc(Sc2ccc(N)cc2)cc1 the outcome was “inactive”.
With Nc1cc2c3c(c1)C(c1ccccc1)=N[C@@H](NC(=O)c1cccnc1)C(=O)N3CC2 the outcome was “inactive”.

System: not listed separately
Assay: ATG_M_06_TRANS: Attagene TRANS-FACTORIAL HepG2 Assay for M06 Transcription Factor (Internal Marker) (AID 2282983);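 on AC50: potency for rise in reporter mRNA above DMSO baseline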;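 on outcome: reporter transcript level by RT-PCR then capillary electrophoresis fluorescence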
Settings: HepG2 Attagene TRANS M06 internal marker reporter
Summary of the method: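 Transfect HepG2 with MRTUs → dose compounds 24 h → isolate RNA, oligo(dT) RT → PCR with reporter primers → 6-FAM primer extension → HpaI digest → CE fragment analysis. Positive direction vs DMSO.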
With FC(F)(F)C(F)(C(F)(F)F)C(F)(F)C(F)(F)CC1CO1 (stereo unspecified) the outcome was “inactive”.
With c1nc[nH]n1 the outcome was “inactive”.
In the case of Clc1ccc(Oc2ccccc2)cc1, the outcome is reported as “inactive”.
In the case of CCN(CC)C1CCCCC1, the outcome is reported as “inactive”.
In the case of Cc1cc(C)c(C(=O)P(=O)(c2ccccc2)c2ccccc2)c(C)c1, the AC50 is reported as 173 µM (active).
For CCCCC(CC)COP(=O)(Oc1ccccc1)Oc1ccccc1 (stereo unspecified), the outcome was “inactive”.
For COP(=O)(O)OC, the outcome was “inactive”.
With Cc1cccc(N)c1 the outcome was “inactive”.
In the case of CC(C)(C)c1ccc(O)cc1, the outcome is reported as “inactive”.
With O=C(O)C1C(C(=O)O)C2(Cl)C(Cl)=C(Cl)C1(Cl)C2(Cl)Cl (stereo unspecified) the outcome was “inactive”.
In the case of Nc1cc2c3c(c1)C(c1ccccc1)=N[C@@H](NC(=O)c1cccnc1)C(=O)N3CC2, the outcome is reported as “inactive”.
For CCOP(=S)(OCC)SCSCC, the outcome was “inactive”.
In the case of OCC1CO1 (stereo unspecified), the outcome is reported as “inactive”.
In the case of O=P(OCC(Br)CBr)(OCC(Br)CBr)OCC(Br)CBr (stereo unspecified), the outcome is reported as “inactive”.
In the case of CCOS(=O)(=O)OCC, the outcome is reported as “inactive”.
For ClC1=C(Cl)C2(Cl)C3C(Cl)C(Cl)CC3C1(Cl)C2(Cl)Cl (stereo unspecified), the outcome was “inactive”.
For CC(Cl)(Cl)C(=O)O, the outcome was “inactive”.
In the case of OCC(F)(F)OC(F)(F)C(F)(F)OC(F)(F)CO, the outcome is reported as “inactive”.
With C=CC(=O)OCC(CC)(COC(=O)C=C)COC(=O)C=C the outcome was “inactive”.
For CC(Cl)CN(C)C (stereo unspecified), the outcome was “inactive”.
With Oc1ccc(I)cc1 the outcome was “inactive”.
For N#C/C=C/c1ccccc1, the outcome was “inactive”.
With CO/N=C(/C(=O)OC)c1ccccc1COc1ccccc1C the outcome was “inactive”.
For O=C(O)C(F)(F)OC(F)(F)C(F)(F)OC(F)(F)C(=O)O, the outcome was “inactive”.
For [N-]=[N+]=[N-], the outcome was “inactive”.
With O=C(O)C=CC(F)(C(F)(F)F)C(F)(F)F the outcome was “inactive”.
With ClC(Cl)(Cl)c1ccccc1 the outcome was “inactive”.
For O=[N+]([O-])c1ccccc1, the outcome was “inactive”.
In the case of CSC(C)(C)C=NO, the outcome is reported as “inactive”.
